Experimental data taken from PubChem BioAssay AID873 (PCMD, 2007).
About 1,300 (0.62%) of roughly 210,000 compounds were called active. This excerpt belongs to a sample that is enriched for actives. A number with no mark means an inactive call.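 Rule for the calls: active = inhibition of 40% or more; inactive = the rest.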

biological target: Kallikrein-5 (Homo sapiens) (UniProt Q9Y337); assay: inhibition of kallikrein 5 (hK5) activity – biochemical, 1536-well, primary screen (AID 873); details: recombinant hK5, fluorogenic AMC substrate cleavage; at 5 µM; stronger effect = higher value;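 note: 0% = enzyme controls without compound and 100% = no-enzyme blanks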
Sequence (Q9Y337 67-293 limits assumed): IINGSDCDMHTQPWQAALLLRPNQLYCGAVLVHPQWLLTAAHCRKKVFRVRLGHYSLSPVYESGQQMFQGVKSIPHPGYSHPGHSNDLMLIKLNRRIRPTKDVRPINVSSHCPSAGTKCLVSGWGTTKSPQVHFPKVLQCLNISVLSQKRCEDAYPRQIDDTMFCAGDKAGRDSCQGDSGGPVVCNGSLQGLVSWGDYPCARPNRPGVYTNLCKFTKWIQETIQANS

| Structure (SMILES) | inhibition |
| --- | --- |
| O=C(O)c1ccccc1-c1ccccc1C(=O)Nc1cccc2ccccc12 | 3.53% |
| O=C(Nc1ccc(Br)cn1)c1ccc([N+](=O)[O-])o1 | -4.1% |
| COc1cccc(NC(=O)C(C)Oc2ccccc2)c1 (stereo not given) | 15.3% |
| O=C(O)c1ccc(/C=N/NC(=S)NCc2ccccc2)cc1 | -1.6% |
| COC(=O)c1noc(C)c1-c1ccnn1C(=O)c1ccc(Cl)cc1 | 14.2% |
| Cc1nnc(SCC(=O)N2CCOCC2)[nH]c1=O | -13.7% |
| Cc1ccc(OCC(O)CN2CCN(CC(O)COc3ccc(C)cc3Cl)CC2)c(Cl)c1 (stereo not given) | 45.3% (active) |
| COCc1cc(=O)[nH]c(SC)n1 | 4.7% |
| COCCCNC(=O)c1ccc2c(c1)ncn2-c1ccccc1OC | -11.7% |
| CSc1nc(-c2ccco2)nn1C(=O)c1ccccc1Cl | 52.2% (active) |
| Cc1ccc(Nc2nc(Cl)c(C=O)s2)cc1 | 0.92% |
| O=C(NNc1cc(Cl)cc(Cl)c1)c1c(F)cccc1Cl | 1.1% |
| Cc1[nH]n(-c2ccccc2)c(=O)c1N=Nc1ccccc1C(=O)N1CCCCC1 | 3.28% |
| COC(=O)c1ccc(CN2CCC(CO)(Cc3ccc(OC)cc3)CC2)cc1 | -3.09% |
| Cc1ccc(Nc2c3c(nc4ccccc24)CCC3)cc1 | -1.22% |
| CCOc1ccc(CN(Cc2ccco2)C(c2cccs2)c2nnnn2C(C)(C)C)cc1 (stereo not given) | 9.28% |
| Cc1nc2cc(NC(=O)Nc3cccc(F)c3)ccc2n1C | 17% |
| Nc1ccc2nn(-c3ccc(Cl)cc3)nc2c1 | -10.3% |
| Cc1cccc(NC(=O)c2ccc([N+](=O)[O-])o2)c1 | -2.56% |
| O=c1c(Cl)c(NC2CC2)cnn1-c1ccccc1 | -14.4% |
